For the test, the target named is Streptavidin (Streptomyces avidinii) (UniProt P22629). Kind of test: compounds binding control protein streptavidin – biophysical, small-molecule microarray, 635/667 nm fluorescence, artefact control for SMM compound annotation, primary screen (AID 1147).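 Note: signal reflects streptavidin binding to arrayed compounds as a control protein.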 Conditions: higher = more signal.
Chain of Streptavidin (Streptomyces avidinii) (P22629 whole entry, looked up): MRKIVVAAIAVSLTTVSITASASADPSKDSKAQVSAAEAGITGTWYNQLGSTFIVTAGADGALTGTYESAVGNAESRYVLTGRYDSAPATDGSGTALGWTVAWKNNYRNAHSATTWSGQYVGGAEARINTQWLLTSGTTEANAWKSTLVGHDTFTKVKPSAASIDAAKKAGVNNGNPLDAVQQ
`Cc1ccccc1C(O)C1C=CC2C(=O)N(c3ccccc3)C(=O)C2N1Nc1ccccc1F` (stereo not given) yielded a composite z-score of 1.14. `COC(=O)[C@@]1(CCS(=O)(=O)c2ccccc2)N=C(c2ccc(OCCCO)cc2)O[C@H]1c1ccccc1N=[N+]=[N-]`: the composite z-score came to 0.586.

In turn, `C=C(CCCC)C(=O)CC[C@H](OC(=O)c1cccnc1)c1ccc(CO)o1` returned a composite z-score of 0.14.

In turn, `COCCOC(=O)N1C(=O)[C@@]2(c3cc(C#CC4(O)CCCCCC4)ccc31)[C@H](c1ccc(OCCO)cc1)N1[C@H](c3ccccc3)[C@H](c3ccccc3)OC(=O)[C@H]1[C@@H]2C(N)=O` yielded a composite z-score of 0.213.

`CN(C)C(=O)[C@]1(Cc2ccccc2)N=C(c2ccc(OCCCO)cc2)O[C@@H]1c1ccccc1`: the composite z-score came out at 0.589. `COc1ccc(C#Cc2ccc3c(c2)[C@]2(C(=O)N3)[C@H](C(=O)Nc3nc4ccccc4s3)[C@H]3C(=O)O[C@H](c4ccccc4)[C@H](c4ccccc4)N3[C@@H]2c2ccc(OCCO)cc2)cc1` had a composite z-score of 1.57. As for `CCOC(=O)C[C@H]1[C@H](OC(=O)c2ccc(C(=O)c3ccccc3)cc2)[C@@H](NC(=O)c2ccc3ccccc3c2)c2cc(OCCCO)ccc2N1C(=O)c1ccc2ccccc2n1`, the composite z-score was 0.129. `CN(C)CCCCNC(=O)[C@H]1C[C@H]2C(=O)N[C@@H](Cc3ccccc3)C(=O)N2[C@H]1c1cccc(OCCO)c1`: the composite z-score was -0.203. As for `C=C(CC1([C@@H](NP(=O)(c2ccccc2)c2ccccc2)[C@H]2C[C@@H]2CCN(C(=O)OCC)S(=O)(=O)c2ccc(C)cc2)CC1)c1ccccc1`, the figure is 1.27; as for `C=C(CCCC)/C(=C/C[C@H](OC(C)=O)c1cccc(OCCO)c1)c1cc(C(=O)OC)ccc1OC`, -0.77; as for `C=CCNC(=O)[C@H]1[C@@H]2C(=O)O[C@@H](c3ccccc3)[C@@H](c3ccccc3)N2[C@@H](c2ccccc2OCCO)[C@]12C(=O)N(C(=O)OCCOC)c1ccccc12`, 0.618. Molecule `O=C1OCCC/C=C\[C@H]2OC34C=CCN(Cc5ccccc5)C(=O)[C@H]3N(CCCCCO)C(=O)[C@@H]4C12` (stereo not given in full) had a composite z-score of -1.26. As for `CC(C)(C)OC(=O)CC[C@]1(C(=O)N2CCOCC2)N=C(c2ccc(OCCCO)cc2)O[C@H]1c1ccccc1CN=[N+]=[N-]`, the figure is 1.08; as for `CCCC=C(CCC)[C@@H](NC(=O)c1ccco1)c1ccc(C(=O)OC)cc1`, 1.92. For the molecule `COC(=O)c1c(CC[C@@H](CO)NC(=O)N[C@@H](Cc2ccccc2)Cn2cc(-c3cncn3C)nn2)oc(C(C)=O)c1C(=O)OC`, the composite z-score was -0.0808. Next, `COC(=O)[C@@]1(Cc2ccc(OC)cc2)[C@H]2c3cc(C(=O)N(C)C)n(Cc4ccsc4Br)c3C[C@H]2CN1C(=O)c1ccccc1`: 0.705. For `C=CCC(OC(C)=O)[C@@H]1[C@@H](N(Cc2ccc(-c3ccccc3)cc2)C(=O)c2ccc(-c3ccccc3)cc2)c2cc(OCCCO)ccc2N1C(=O)c1ccc2ccccc2n1` (stereo not given in full), the composite z-score came to 0.21. The molecule `O=C1c2ccccc2[C@](Cc2ccccc2I)(C(=O)O)[C@H](c2ccc(CO)cc2)N1Cc1ccccc1` had a composite z-score of 0.201. Consider `COCC(=C=CC[C@@H](O)c1cccc(OCCO)c1)C[C@@H](O)COCc1ccccc1`, for which the composite z-score was found to be 0.709. `C[N+](C)(C)CCCCCCNC(=O)[C@@H]1C[C@@H]2C(=O)N[C@@H](Cc3ccccc3)C(=O)N2[C@@H]1c1ccc(O)cc1` displayed a composite z-score of -0.0442. In the case of `COCCOC(=O)N1C(=O)[C@@]2(c3ccccc31)[C@H](c1ccc(OCCO)cc1)N1[C@H](c3ccccc3)[C@H](c3ccccc3)OC(=O)[C@H]1[C@@H]2C(=O)N1CCN(c2ncccn2)CC1`, the composite z-score came out at 0.826. Molecule `COCCOC(=O)N1C(=O)[C@@]2(c3cc(C#CCCO)ccc31)[C@H](c1ccccc1OCCO)N1[C@H](c3ccccc3)[C@H](c3ccccc3)OC(=O)[C@H]1[C@@H]2C(=O)N1CCc2cc(OC)c(OC)cc2C1` gave a composite z-score of 0.321. For the molecule `C=CCC(OC(C)=O)[C@@H]1[C@@H](N(Cc2cc3ccccc3o2)C(=O)Cc2ccc(OC)cc2)c2cc(OCCCO)ccc2N1C(=O)Cc1ccc(OC)cc1` (stereo not given in full), the composite z-score was -0.213. For the molecule `CC(C)C[C@H]1NC(=O)[C@@]23C(=O)N[C@@H](Cc4ccccc4)C2[C@H](C)[C@@]2(C)O[C@H]2C3/C=C/C/C=C\CNC(=O)[C@@H]2CCCN2C1=O` (stereo not given in full), the composite z-score is -0.362.

Molecule `COCCOC(=O)N1C(=O)[C@@]2(c3cc(C#CCC(C(=O)OC)C(=O)OC)ccc31)[C@H](c1ccc(OCCO)cc1)N1[C@H](c3ccccc3)[C@H](c3ccccc3)OC(=O)[C@H]1[C@@H]2C(=O)N1CCCCCCC1` returned a composite z-score of 2.53. As for `COCC(=C=CC[C@@H](O)c1ccc(OCCO)cc1)C[C@@H](O)COCc1ccccc1`, the figure is -0.223. Consider `COC(=O)[C@@H]1N=C(c2ccc(OCCCO)cc2)O[C@@H]1c1ccccc1CN=[N+]=[N-]`, for which the composite z-score stood at 0.551. `C=C(COC)C(=O)CC[C@@H](OC(C)=O)c1ccc(OCCO)cc1`: the composite z-score is -0.0368. `O=C(NCCO)C1=C[C@H](Oc2ccccc2I)[C@@H](O)[C@H](NCc2ccc(F)cc2)C1` yielded a composite z-score of -0.743. As for `O=C1O[C@@H](c2ccccc2)[C@@H](c2ccccc2)N2[C@@H](c3ccc(OCCO)cc3)[C@]3(C(=O)Nc4ccc(C#CCCO)cc43)[C@@H](C(=O)Nc3nc4ccccc4s3)[C@H]12`, the figure is 1.05. For `NCCCC[C@@H]1NC(=O)[C@H]2C[C@@H](C(=O)O)[C@@H](c3cccc(OCCO)c3)N2C1=O`, the composite z-score amounted to 1.99. For the molecule `COCCOC(=O)N1C(=O)[C@@]2(c3cc(C#CCCO)ccc31)[C@H](C(=O)N1CCc3cc(OC)c(OC)cc3C1)[C@H]1C(=O)O[C@H](c3ccccc3)[C@H](c3ccccc3)N1[C@@H]2c1ccccc1OCCO`, the composite z-score was found to be 0.587. As for `COC(=O)[C@@]1(Cc2ccccc2)[C@@H]2[C@@H](CC(=O)[C@H]2CC(=O)C(=O)N(C)C)CN1C(=O)c1ccccc1`, the figure is 0.315; as for `O=C1O[C@H](c2ccccc2)[C@H](c2ccccc2)N2[C@H]1[C@@H](C(=O)N1CCN(c3ncccn3)CC1)[C@]1(C(=O)Nc3ccccc31)[C@H]2c1ccc(O)cc1`, -0.0699. On to `CCOC(=O)C1=CC[C@@H](c2ccccc2Cl)N(S(=O)(=O)c2ccc(C)cc2)[C@H]1c1cccc(OC)c1`, for which the composite z-score was 0.333.

(Values after PubChem BioAssay.)
